System: OVCAR4
Assay: Euclidean distance of Cell Painting phenotypic profile (signed KS, 77 features) to DMSO centroid (dimensionless distance); 5 or 10 uM (library dependent); higher = stronger phenotypic change vs DMSO (phenoactivity)
Details: 48 h
In short: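 Five cancer lines and a healthy fibroblast line received library compounds at 10 or 5 uM (library-dependent, 0.1% DMSO final) for 48 h. Stained cells were imaged confocally at 20X (9 fields/well). Harmony extracted 77 features, each scored as a signed Kolmogorov-Smirnov statistic against same-plate vehicle wells. Profiles were plate-position corrected, correlation-weighted and replicate-averaged at the top dose. Phenoactivity is the Euclidean distance from each profile to the median vehicle profile.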

Compound | Euclidean distance
CC(C)CC(=O)Nc1n[nH]c2c1CN(C(=O)C1CCN(C)CC1)C2(C)C | 4.04
COc1ccc(CNCc2cccc3ccccc23)cc1 | 1.04
CCN(CC)CCCC(C)Nc1ccnc2cc(Cl)ccc12 (centres undefined) [Chloroquine Phosphate] | 3.09
COc1ccc(-c2oc3c(CC=C(C)C)c(O[C@@H]4O[C@H](CO)[C@@H](O)[C@H](O)[C@H]4O)cc(O)c3c(=O)c2O[C@@H]2O[C@@H](C)[C@H](O)[C@@H](O)[C@H]2O)cc1 [Icariin] | 0.993
COc1cc(C(=O)NC2CCCNC2)cc(OC)c1OC (centres undefined) [Troxipide] | 1.43
CO[C@H]1CC[C@H](N2C(=O)CNc3ncc(-c4ccc(C(C)(C)O)nc4)nc32)CC1 | 3
O=C(O)c1cc(-c2ccc(F)cc2F)ccc1O [Diflunisal] | 1.71
Cc1ccc(-n2sc(=O)n(Cc3ccc(F)cc3)c2=O)cc1 | 1.14
COc1cc2ncnc(Nc3cccc(Cl)c3F)c2cc1OC(=O)N1CCN(C)C[C@H]1C | 1.33
COc1ccc(CNC(=O)Nc2ncc([N+](=O)[O-])s2)cc1 | 0.694
CC1Oc2cc(cnc2N)-c2c(nn(C)c2C#N)CN(C)C(=O)c2ccc(F)cc21 (centres undefined) | 1.26
CC(C)C[C@H](NC(=O)[C@H](Cc1ccccc1)NC(=O)c1cnccn1)B(O)O [Bortezomib] | 5.51
CN(C)CCOC(c1ccccc1)c1ccccc1.Cn1c(=O)c2[nH]c(Cl)nc2n(C)c1=O [Dimenhydrinate] | 0.863
O=C(Nc1ccc(S(=O)(=O)Nc2ccccc2Cl)c(Cl)c1)c1ccccn1 | 0.782

— the supplement of paper PMC10127200
